# The whole screen tested about 320,000 compounds, of which about 2,100 (0.66%) were called active. Inconclusive results (about 53%) are left out. The call rests on the fitted dose curve; in most records, active means well fitted inhibition curve with a large enough effect in the signal ratio, with a control signal flat (not every such curve was filed as active); inconclusive means small, poorly fitted or top-dose-only effect, or effect the other way, or a change in a side signal; inactive means flat fitted curve, though single readings scatter; the % refers to the signal ratio. The sample as a whole holds a higher share of actives than the screen did.
# Assay: qHTS Assay for Lipid Storage Modulators in Drosophila S3 Cells;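 on cell number change: cells counted by Cell Tracker Red CMTPX staining in the red channel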; on lipid storage change, negative = inhibition: on the % scale 0 is the no-effect control and ±100 the full control effect
# Conditions: BODIPY lipid droplet fluorescence, 18-24 h, cells fed with added oleic acid; cell number change: measured here: cell count max response; series mostly up to 46.1 µM; lipid storage change, negative = inhibition: at the top concentration
# Summary of the method: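 Drosophila S3 cells got compounds at several concentrations plus oleic acid (400 uM solution). Laser-scanning cytometry with 488 nm excitation read lipid droplets at 500-530 nm and cells at 575-640 nm. Percent activity was relative to 20 uM Triacsin C.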
# Potency means the concentration at half of the fitted maximal effect.
Structure (SMILES),"lipid storage change, negative = inhibition",cell number change [%],outcome,Potency
CC(=O)NCCNC(=O)c1ccc(-n2c(C)ccc2C)cc1,6.73% (inactive),-0.679,–,–
CCN(CC(=O)NC1CCCC1)S(=O)(=O)c1ccc(C)cc1,–,–,inactive,–
O=C(CN1CCN(Cc2ccccc2)CC1)N1CCN(c2ccccc2)CC1,9.16% (inactive),9.09,–,–
O=C(O)CCCc1ccc2ccc3cccc4ccc1c2c34,7.63% (inactive),11.3,–,–
CCOc1cc(N2CCOCC2)c(OCC)cc1NC(=O)Cn1[nH]c(=O)c2ccccc2c1=O,5.54% (inactive),7.32,–,–
CCC(C)[C@@H](C(=O)N1CCNCC1)n1cc(CCCN=C(N)N)nn1 (stereo partly drawn),-8.66% (inactive),-4.28,–,–
CCOC(=O)c1sc2nc3n(c(=O)c2c1C)CCCCC3,14.1% (inactive),-6.59,–,–
COc1ccc(NS(=O)(=O)c2ccc3nc(COc4ccc5ccccc5c4)[nH]c3c2)cc1,–,-9.6,–,23.1 µM (active)
CC(=O)c1c(C)[nH]c(C(=O)Nc2ccc3c(c2)OCCO3)c1C,13.6% (inactive),-13.3,–,–
COc1ccc2cc(CCNC(=O)c3cccc([N+](=O)[O-])c3)c(=O)[nH]c2c1,1.68% (inactive),9.49,–,–
COc1cc(C(=O)Nc2ccc3c(c2)C(=O)N(CCC(=O)O)C3=O)cc(OC)c1OC,3.95% (inactive),1.68,–,–
COc1cc(C(=O)NCc2nnc(SCC(=O)Nc3cccc(C(F)(F)F)c3)o2)cc(OC)c1OC,–,-27.5,–,9.2 µM (active)
CC1CCCCC1NC(=O)COC(=O)Cc1ccc(Cl)cc1 (stereo not drawn),4.08% (inactive),-17.8,–,–
CS(=O)(=O)c1ccc(N2CCOCC2)c(S(C)(=O)=O)c1,–,4.86,inactive,–
Cc1ccc(NC(=O)CCC(=O)Nc2ccc(C)cc2)cc1,-11.2% (inactive),-16.8,–,–
NS(=O)(=O)c1ccc(CNC(=O)/C=C/c2ccccc2)cc1,-14.1% (inactive),2.48,–,–
COc1ccc(CN2CCSCC2)cc1C,–,8.44,–,23.1 µM (active)
CC(=O)NCCc1nc2cc(NC(=O)c3cccc([N+](=O)[O-])c3)ccc2n1C,13.5% (inactive),–,–,–
COc1ccc(-c2cc(CNC(=O)CCl)on2)cc1,3.41% (inactive),8.76,–,–
COC(=O)c1sccc1NC(=O)CC1C(=O)NCCN1C(=O)Nc1cc(Cl)ccc1OC (stereo not drawn),8.74% (inactive),13.4,–,–
N/C(=N\OC(=O)c1cc([N+](=O)[O-])ccc1Cl)c1cccnc1,-20.1% (inactive),-8.86,–,–

Structure (SMILES),"lipid storage change, negative = inhibition",cell number change [%],outcome,Potency
Cc1c(C(=O)N(C)Cc2ccccc2)oc2ccc(S(=O)(=O)N3CCCC3)cc12,20.7% (inactive),-25.2,–,–
COc1ccc(-c2nc(SC(C)C(=O)NC3CC3)n[nH]2)cc1 (stereo not drawn),–,-10,–,1.84 µM (active)
CCOC(=O)CNC(=O)N1CCCC(C(=O)c2cc(C)c(OC)c(C)c2)C1 (stereo not drawn),16.2% (inactive),16.3,–,–
Cc1nn(C)c(C)c1S(=O)(=O)N(CC(=O)NCCN1CCOCC1)c1ccc(C(C)C)cc1,–,12.7,inactive,–
CCOc1ccc(C(C)=O)cc1CN1C(=O)NC2(CCCCC2C)C1=O (stereo not drawn),–,-2.29,inactive,–
N#C/C(=C\c1ccc(O)cc1)C(=O)NCc1ccccc1,12.1% (inactive),–,–,–
O=C(COC(=O)c1ccccc1Nc1ccccc1)NCc1ccccc1Cl,-6.32% (inactive),-4.27,–,–
CCCCCCCNC(=O)C1(CC2CC(c3cccc(Br)c3)=NO2)CCN(C(=O)c2cc(OCC)c(OCC)c(OCC)c2)CC1 (stereo not drawn),-9.14% (inactive),-10.9,–,–
CC(=O)c1cccc(N(CC(=O)NC2CCCCC2)C(=O)CNC(=O)c2cccs2)c1,–,16.1,inactive,–
COCCC(=O)N1CCC(Oc2ccc(C(=O)NCCc3cnn(C)c3)cc2)CC1,–,8.02,inactive,–
Cc1noc(C)c1COc1ccccc1C(=O)N(C)Cc1ccc(F)cc1,19.1% [at 0.0737 µM] (inactive),-12.5,–,–
CC1=C(C(N)=O)C(c2cccs2)n2ncnc2N1 (stereo not drawn),-8.85% (inactive),-0.857,–,–
CC(CNC(=O)CN1C(=O)NC2(CCCCC2C)C1=O)c1ccccc1 (stereo not drawn),16.9% (inactive),-0.107,–,–
O=C(CN1C(=O)/C(=C/c2cccc(Br)c2)SC1=S)NCCCN1CCOCC1,–,–,inactive,–
Cc1ccc(NC(=O)c2cc(-n3cnnc3)ccc2Cl)cc1,10.7% (inactive),-2.68,–,–
O=C(CCC1CCCN(C(=O)c2ccc3c(c2)OCO3)C1)N1CCN(c2ccccn2)CC1 (stereo not drawn),17.9% (inactive),-1.56,–,–
C[C@H](NC(=O)c1nc[nH]c1C(=O)N[C@@H](C)C(=O)OC(C)(C)C)C(=O)OCc1ccccc1,-8.74% (inactive),0.898,–,–
COc1ccc(CC(=O)N(C)Cc2cccc(F)c2)cc1S(=O)(=O)N1CCOCC1,21.5% (inactive),18.8,–,–
CCCCCCSc1ccc([C@@H]2[C@H]3C(=O)N(CC)C(=O)[C@H]3[C@]3(C(=O)OC)CCCN23)cc1,–,–,–,0.517 µM (active)
CC(=O)Nc1ccc(S(=O)(=O)Nc2nccc(C3Cc4ccccc4C(=O)O3)n2)cc1 (stereo not drawn),–,-1.08,–,14.6 µM (active)
Cc1cccc(NC(=O)C2CC(=O)n3cnnc3S2)c1 (stereo not drawn),–,-1.17,–,13 µM (active)

Structure (SMILES),"lipid storage change, negative = inhibition",cell number change [%],outcome,Potency
CCOC(=O)C1=C(C)N=c2s/c(=C\c3ccc(OCC(=O)O)c(OC)c3)c(=O)n2C1c1ccc(OC)cc1 (stereo not drawn),21.8% (inactive),8.11,–,–
CN1CCN(S(=O)(=O)c2csc(C(N)=O)c2)CC1,2.59% (inactive),–,–,–
O=C(Nc1ccc(F)cc1)c1csc(Cc2ccccc2)n1,14.8% (inactive),–,–,–
O=C1/C(=C/c2cccs2)SC(=S)N1CCCC(=O)N(CCO)c1ccccc1,-14.3% (inactive),6.09,–,–
CCN(CC)c1ccc(/C=N/N2CC(=O)NC2=S)cc1,–,-17.5,–,0.291 µM (active)
Cc1cccc(C(=O)Nc2nnc(S(=O)(=O)N3CCOCC3)s2)c1,–,-0.612,inactive,–
CCN(CC)c1nc(-c2ccc(C(=O)NN)cc2)nc(-c2ccc(C(=O)NN)cc2)n1,16.7% (inactive),26.3,–,–
CCn1nc(C)cc1C(=O)NC1CCCc2c1cnn2-c1ccc(C)c(C)c1 (stereo not drawn),–,-8.5,inactive,–
CCCC(=O)OCC(=O)c1[nH]c(C)c(C(C)=O)c1C,4.32% (inactive),5.74,–,–
O=[N+]([O-])c1ccc(-c2csc(Nc3ccccc3)[n+]2Cc2ccccc2)cc1,–,-27.2,–,13 µM (active)
Cc1ccccc1C(=O)Nc1ccnn1C1CCN(Cc2c(C)n(C)c3ccccc23)CC1,-18.4% (inactive),1.16,–,–
C(=N\Nc1ccc(-n2ccnc2)nn1)/c1ccccc1,–,–,inactive,–
Cc1ccc(S(=O)(=O)N2CCC(C(=O)Nc3nnc(C4CCCC4)s3)CC2)cc1,–,5.99,inactive,–
O=C(NCc1ccco1)C1CCCN1C(=O)Nc1ccc(Br)cc1 (stereo not drawn),–,13.3,–,7.31 µM (active)
O=C1/C(=C/c2cccnc2)CCc2c1[nH]c1ccccc21,19% (inactive),-5.69,–,–
COc1cccc(NC(=O)COc2ccc(C(=S)N3CCN(C)CC3)cc2OC)c1,–,–,–,8.2 µM (active)
O=C(Cn1c(CSc2ccccc2)nc2ccccc21)Nc1ccccc1,2.53% (inactive),–,–,–
CC(=O)C(Sc1ccc2nnc(-c3ccncc3)n2n1)C(C)=O,10.9% (inactive),11,–,–
O=C1NC2(CCCCCC2)C(=O)N1Cc1ccc(Br)cc1,23% (inactive),-22.7,–,–
CCc1nccn1S(=O)(=O)c1cc(OC)ccc1OC,12.7% (inactive),–,–,–
